Screening results: PubChem BioAssay, National Center for Advancing Translational Sciences (NCATS)
An excerpt weighted towards active compounds, which were near 11% of everything screened.
IL-1B inflam inh = qHTS for Inhibitors of Inflammasome Signaling: IL-1-beta AlphaLISA Primary Screen. activity change, % at 57.5 µM. THP-1 LPS/ATP IL-1B secretion, AlphaLISA, 16 h; active compounds read low. 360,000 compounds, 4.7% hits; in the data active = activity change below about -50%; inconclusive = mostly about -30% to -49%; note: % is set by controls: 0 for no effect and ±100 for the full control effect
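THP-1 cells pretreated 1 hr with compounds (up to 57.5 uM final), then stimulated with LPS (250 ng/mL final) plus ATP (1.25 mM final); secreted IL-1B measured by AlphaLISA after 16 hr, decreased signal indicating inhibition.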
SW480 rerep = A quantitative high throughput screen for small molecules that induce DNA re-replication in SW480 colon adenocarcinoma cells | Potency, µM (doses to about 46.1 µM), inactives show top-dose re-replication activation, most hits filed as activators | SW480 DNA re-replication, Hoechst DNA content imaging, 48 h | 340,000 compounds, 1.8% hits | AID 624297, 2012; note: potency is the fitted concentration of half-maximal effect; % of control where 0% means no effect; nearly all actives have a fitted effect of over 55% in size
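Hoechst fluorescence of nuclei (405 nm excitation, 500-530 nm emission) measured by plate-scanning imager after 48 hr compound exposure at 37 C; re-replication scored as increased number of nuclei with elevated intensity.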
Gal4-VP16 FLuc = VP16 counterscreen qHTS for inhibitors of ROR gamma transcriptional activity; Potency, µM (highest dose often 53.6 µM), for the others: top-dose activity, negative = inhibition, usual class: inhibitors; Drosophila S2 Gal4-VP16 UAS-luciferase, luminescence, 20 h; 310,000 compounds, 3.5% hits;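 note: Gal4-VP16 expression switched on by copper sulfate through the metallothionein promoter; potency is the fitted concentration of half-maximal effect; % is set by controls: 0 for no effect and ±100 for the full control effect; nearly all actives have a fitted effect of over 50% in size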
RORg inh = qHTS for inhibitors of ROR gamma transcriptional activity; AID 2551, 2010; Drosophila S2 Gal4-RORgamma UAS-luciferase reporter, 20 h; 310,000 compounds, 5.4% hits; Potency, µM (doses to about 53.6 µM), for the others: top-dose activity change, negative = inhibition, usual class: inhibitors; Nuclear receptor ROR-gamma (Mus musculus), P51450; note: potency is the fitted concentration of half-maximal effect; % is set by controls: 0 for no effect and ±100 for the full control effect; nearly all actives have a fitted effect of over 60% in size
Target sequence (P51450 whole entry, looked up, the tested form may be a part): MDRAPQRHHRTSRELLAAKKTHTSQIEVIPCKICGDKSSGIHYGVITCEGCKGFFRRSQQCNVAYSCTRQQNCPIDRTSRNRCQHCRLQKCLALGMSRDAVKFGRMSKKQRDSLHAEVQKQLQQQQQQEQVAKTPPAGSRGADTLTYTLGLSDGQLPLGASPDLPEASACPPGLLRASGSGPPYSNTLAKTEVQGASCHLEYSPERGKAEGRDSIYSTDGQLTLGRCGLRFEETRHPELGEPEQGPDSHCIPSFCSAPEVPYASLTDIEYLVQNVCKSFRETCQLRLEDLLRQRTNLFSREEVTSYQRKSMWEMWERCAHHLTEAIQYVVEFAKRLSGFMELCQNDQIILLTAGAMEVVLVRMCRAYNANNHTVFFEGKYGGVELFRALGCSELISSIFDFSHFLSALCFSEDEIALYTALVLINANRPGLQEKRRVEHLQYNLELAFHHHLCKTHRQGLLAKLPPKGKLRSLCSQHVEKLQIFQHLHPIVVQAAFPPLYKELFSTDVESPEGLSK
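Drosophila Schneider cells stably carrying a metallothionein-driven Gal4 DBD–ROR gamma fusion and a UAS-Photinus luciferase reporter were exposed to compound for 1 hr, then induced with copper sulfate (700 uM final) for 20 hr at ambient temperature before luminescence reading.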
MCF10A rereplic = A quantitative high throughput screen for small molecules that induce DNA re-replication in MCF 10a normal breast cells | 350,000 compounds, 2.9% hits | AID 624296, 2012 | Potency, µM (doses to about 46.1 µM), inactives show at the top dose activity, positive = re-replication, usual class: activators | MCF 10A DNA re-replication, Hoechst nuclear intensity, 48 h; note: potency is the fitted concentration of half-maximal effect; % of control where 0% means no effect; nearly all actives have a fitted effect of over 50% in size
An asterisk follows results filed as active; [ ] = dose if it differs, or a comment. Unless noted, calls come from the whole dose curve; as a rule, active = well fitted curve in the direction sought with a large enough effect; inconclusive = small, poorly fitted or top-dose-only effect, or another doubt; inactive = no such curve, though single readings can be large; an effect the other way counts as inactive or inconclusive.

Screening CC[C@]12c3[nH]c4cc(-c5ccco5)ccc4c3CCN1C(=O)[C@@H](CC(=O)NCc1ccc(OC)c(OC)c1)C[C@@H]2C(=O)N1CCN(C(=O)c2ccco2)CC1 returned IL-1B inflam inh inconclusive, SW480 rerep 4.1µM* and MCF10A rereplic 4%.
Screening COc1ccccc1-n1c(SCC(=O)Nc2ccccc2F)nc2[nH]ncc2c1=O returned IL-1B inflam inh -9, SW480 rerep 1%, Gal4-VP16 FLuc 8%, RORg inh 40% and MCF10A rereplic -7%.
Cc1cccc(CN2CCCC(C(=O)Nc3ccc(-c4cscn4)cc3)C2)c1 (stereo not given) was read as IL-1B inflam inh 14, SW480 rerep inconclusive, Gal4-VP16 FLuc -14%, RORg inh 31% and MCF10A rereplic 5%.
`C[C@H](CO)N1C[C@H](C)[C@@H](CN(C)S(=O)(=O)c2cccs2)Oc2c(NC(=O)Cc3ccccc3)cccc2C1=O` gave IL-1B inflam inh -3, SW480 rerep 0% and MCF10A rereplic 10%.
`Cc1ccc(C(=O)NC(=S)N2CCN(C)CC2)cc1Br` gave IL-1B inflam inh 6, SW480 rerep 13% and MCF10A rereplic 2%.
Screening CC1CCCCN1C(=S)NC(=O)c1cc(Br)ccc1Cl (stereo not given) returned IL-1B inflam inh 20, SW480 rerep -25% and MCF10A rereplic inconclusive.
COc1cc2cc(C)c3nnc(SCC(=O)Nc4cc(C)on4)n3c2cc1OC was read as IL-1B inflam inh 4, SW480 rerep -16%, Gal4-VP16 FLuc -9%[10 µM], RORg inh 35% and MCF10A rereplic -1%.
For COc1ccc(C(=O)N2CCC3(CCCN(Cc4ccccc4)C3)CC2)cc1 the results were Gal4-VP16 FLuc 2% and RORg inh 2%.
For COc1cc(CN2CCC(C(=O)NC(c3ccc(F)cc3)c3ccc4ccccc4n3)CC2)cc(OC)c1 (stereo not given) the results were IL-1B inflam inh -15.
COc1ccccc1C(=O)NCC(=O)N/N=C(\C)Cc1ccccc1 was read as IL-1B inflam inh -2, SW480 rerep 3%, Gal4-VP16 FLuc -5%, RORg inh 0% and MCF10A rereplic -1%.
`CCc1ccc2c(c1)C(c1ccc([N+](=O)[O-])cc1)=NNC(c1ccc(F)cc1)=N2` gave IL-1B inflam inh -53*, SW480 rerep 13%, Gal4-VP16 FLuc inconclusive, RORg inh -5% and MCF10A rereplic 6%.
`C=C1CCC[C@]2(C)C[C@H]3OC(=O)C(CN[C@@H](C)c4ccccc4)[C@H]3CC12` (stereo not given in full) gave IL-1B inflam inh -87*, SW480 rerep 11%, Gal4-VP16 FLuc 10%, RORg inh 5% and MCF10A rereplic inconclusive.
For CN1CCN(C(c2ccc(C(F)(F)F)cc2)c2cc(Cl)c3cccnc3c2O)CC1 (stereo not given) the results were Gal4-VP16 FLuc 0.89µM* and RORg inh 0.4µM*.
Screening CC(C)N1C(=O)S/C(=C\c2ccc(-c3ccc(Cl)c(C(=O)O)c3)o2)C1=O returned IL-1B inflam inh -3, SW480 rerep 1%, Gal4-VP16 FLuc 2.5µM*, RORg inh inconclusive and MCF10A rereplic inconclusive.
`CS(=O)(=O)Cc1ccc(C(=O)NC2CCSc3ccccc32)cc1` (stereo not given) gave IL-1B inflam inh 0, SW480 rerep 0%, Gal4-VP16 FLuc -9%, RORg inh 33% and MCF10A rereplic -10%.
`Cc1nn(Cc2ccc(C(=O)Nc3ccccc3F)cc2)c(C)c1Cl` gave IL-1B inflam inh -29, SW480 rerep -7%, Gal4-VP16 FLuc -5%, RORg inh -3% and MCF10A rereplic 23µM*.
For Cc1nc2ccccn2c1C(=O)/C=C/c1ccc(F)cc1 the results were IL-1B inflam inh -108*, SW480 rerep inconclusive, Gal4-VP16 FLuc inconclusive, RORg inh 8.9µM* and MCF10A rereplic inconclusive.
Screening O=C(O)c1cccc(-c2csc(C(O)c3ccccc3)n2)c1 (stereo not given) returned IL-1B inflam inh 11.
For O=C(COc1ccccc1/C=C1\SC(=O)NC1=O)Nc1ccc(F)cc1 the results were IL-1B inflam inh 53, SW480 rerep -1%, Gal4-VP16 FLuc -2%, RORg inh 7% and MCF10A rereplic -2%.
CCN1CCCC1Cn1c(-c2ccccc2)nc2c(NCCOC)nc(C)nc21 (stereo not given) was read as Gal4-VP16 FLuc -2% and RORg inh -1%.
`Cc1ccccc1NC(=S)N1CCCCCC1` gave IL-1B inflam inh 16, SW480 rerep 0%, Gal4-VP16 FLuc -27%, RORg inh 11µM* and MCF10A rereplic 0%.
Screening CC(C)c1ccc(NC(=O)[C@H](NC(=O)[C@@H]2Cc3ccccc3CN2)c2ccccc2)cc1 returned IL-1B inflam inh -15, SW480 rerep inconclusive, Gal4-VP16 FLuc -7%, RORg inh -3% and MCF10A rereplic 21µM*.
`COc1ccc(-n2cnnc2SCC(=O)Nc2cc(S(=O)(=O)N3CCCCC3)ccc2C)cc1` gave IL-1B inflam inh -30, SW480 rerep 0%, Gal4-VP16 FLuc 2%, RORg inh inconclusive and MCF10A rereplic 15%.
COc1cccc(/C=N/NC(=O)CNC(=O)C2COc3ccccc3O2)c1O (stereo not given) was read as IL-1B inflam inh 195, SW480 rerep inconclusive, Gal4-VP16 FLuc 0.45µM*, RORg inh 0.35µM* and MCF10A rereplic 9%.
For Cc1ccc(NC(=O)CC2S/C(=N/N=C/c3ccco3)NC2=O)cc1Cl (stereo not given) the results were IL-1B inflam inh 21, SW480 rerep -19%, Gal4-VP16 FLuc 2%[10 µM], RORg inh inconclusive and MCF10A rereplic -8%.
For N#C/C(=C\c1cccs1)Sc1nc2ccccc2s1 the results were IL-1B inflam inh -98*, SW480 rerep 13%, Gal4-VP16 FLuc 23%, RORg inh -23% and MCF10A rereplic inconclusive.
Cc1cccc(-c2ccc(O)cc2CN2CCN(c3ncc(Cc4ccccc4)cn3)CC2)c1 was read as IL-1B inflam inh -7.
`CC(C)OCCOc1ccc2oc(-c3ccco3)cc(=O)c2c1` gave IL-1B inflam inh -66*, SW480 rerep -1%, Gal4-VP16 FLuc inconclusive, RORg inh 127% and MCF10A rereplic 8%.
Screening CC(C)C[C@@H](CC(=O)N[C@@H](CCC(=O)O)CC(=O)O)NC(=O)[C@@H]1CNCC[C@H]1NC(=O)C[C@@H](NC(=O)C[C@H](CO)NC(=O)[C@@H]1CCCC[C@H]1N)C(C)C returned Gal4-VP16 FLuc 3% and RORg inh -12%.
O=C(Nc1ccc(-c2cscn2)cc1)C1CCCN(Cc2ccccc2)C1 (stereo not given) was read as IL-1B inflam inh 15, SW480 rerep 29µM*, Gal4-VP16 FLuc -21%, RORg inh 1.8µM* and MCF10A rereplic inconclusive.
